A selection: hits, their analogues and other compounds. The true share with any hit is near 4%.
Cl transport mod: KCC2 cotransporter modulators, thallium flux, primary screen, cell-based, HEK293 KCC2, FluoZin-2 fluorescence, MLSMR. Solute carrier family 12 member 5 (Homo sapiens), Q9H2X9. KCC2 cells, thallium flux FluoZin-2 fluorescence. B-score of Tl+ flux slope (higher = more flux/activation; lower = inhibition) at 10 µM. actives 2.2% (n = 190,000). AID 1456, 2008;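 active = thallium flux slope and its plate-corrected score both differing from the plate sample mean at a set confidence after two filtering rounds, in either direction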;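 note: slope of fluorescence scaled to starting intensity during 10 to 20 s after thallium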
ROMK mod: ROMK potassium channel modulators, primary screen, cell-based, thallium flux, MLSMR library. ATP-sensitive inward rectifier potassium channel 1 (Homo sapiens), P48048. Tet-inducible ROMK, thallium flux fluorescence; actives lie on both sides. B-score at 10 µM. actives 2% (n = 130,000);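 active = signal ratio slope over the read window, or its plate-corrected B-score, at least 3 SD from the plate mean, either direction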;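 note: B-score of the F/F0 ratio slope over 7 to 12 s after thallium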
Target sequence (P48048 whole entry, looked up): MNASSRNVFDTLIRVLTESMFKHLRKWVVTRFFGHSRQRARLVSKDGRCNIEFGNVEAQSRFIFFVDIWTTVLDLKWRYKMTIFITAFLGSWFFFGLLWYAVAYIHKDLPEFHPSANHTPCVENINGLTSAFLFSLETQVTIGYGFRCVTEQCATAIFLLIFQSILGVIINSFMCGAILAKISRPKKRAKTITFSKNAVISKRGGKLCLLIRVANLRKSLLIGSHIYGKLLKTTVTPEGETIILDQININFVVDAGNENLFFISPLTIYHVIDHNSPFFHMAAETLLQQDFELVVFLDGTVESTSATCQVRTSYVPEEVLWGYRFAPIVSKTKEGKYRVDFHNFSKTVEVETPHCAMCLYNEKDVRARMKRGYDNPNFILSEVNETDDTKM
Arbovirus inh: antivirals against arbovirus infection, primary screen, cell-based, full library, 10K replicate subset. inhibition, % at 10 µM. AID 1251, 2008. actives 0.37% (n = 200,000). arbovirus infection cell-based antiviral screen; in the data active = inhibition above about 30%
HSV replic up: enhancers of HSV replication in host cells, fold increase, host cell viability; AID 1956, 2009; actives 0.005% (n = 220,000); HSV replication augmentation in cells; maximum fold increase; in the data active = maximum fold increase above about 1.5; inconclusive = no clear call, values can overlap the other calls; tested in PC3 cells
Measles CPE: compounds protecting cells from measles virus cytopathic effect, primary screen, measles RdRp inhibitor project, single point, MLSMR library, absorbance. AID 841, 2007. Measles virus-infected cells, CPE protection. actives 1.5% (n = 140,000). protection (pct of control), % at 4 µM; in the data active = protection mostly above about 24%, no sharp cut-off; inactive = mostly below about 26%
ROMK retest: ROMK channel modulator hit retest, confirmation, cell-based, thallium flux, duplicate, resupplied hits | fluorescence ratio; active compounds read low | shares compounds with ROMK mod | actives 54% (n = 3,000) | normalized thallium flux (F/F0 slope) at 10 µM;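 active = Flux at 10 µM at least 3 SD below or above vehicle control mean in one or both replicates; inconclusive = no clear call, values can overlap the other calls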
An asterisk follows results filed as active; i = inactive; u = inconclusive; x = no result given.

SMILES	Cl transport mod	ROMK mod	Arbovirus inh	HSV replic up	Measles CPE	ROMK retest
COc1ccc(-c2c(NC(=O)c3ccco3)n(C)c3ccccc3c2=O)cc1	0.65	3.7*	6	i	6	0.079
Cc1ccc(C(=O)Nc2ccccc2C(=O)NCc2ccco2)cc1S(=O)(=O)N1CCCCC1	1.5	-0.6	-3	i	1	0.078
CCOc1ccc(N(CC(=O)N2CCN(c3ccccc3)CC2)S(=O)(=O)c2c(C)noc2C)cc1	x	x	19	i	11	0.073
Cc1cc(C(=O)CSc2nnnn2-c2ccc(O)cc2)c(C)n1Cc1ccc2c(c1)OCO2	-0.99	x	-13	i	4	u
O=C(COC(=O)CNC(=O)c1ccccc1)Nc1ccc(F)c([N+](=O)[O-])c1	-0.59	-0.027	6	i	x	x
O=C(NC(=S)Nc1ccccc1N1CCOCC1)c1ccc([N+](=O)[O-])cc1	0.45	0.0044	2	i	4	x
COc1ccc(NC(=O)Cn2nnc(-c3ccccc3NC(=O)C3CC3)n2)cc1	-2.4	x	-2	i	6	x
O=[N+]([O-])c1cc(S(=O)(=O)Nc2cccc(Cl)c2)ccc1N/N=C/c1ccc(N2CCOCC2)cc1	-1	x	x	i	x	x
CCCSc1nc2sc3c(c2c(=O)[nH]1)CCN(Cc1ccccc1)C3	i	-5.4*	-2	u	6	0.03*
O=C(NCc1cccs1)C1CC(=O)N(c2ccc(Cl)cc2)C1 (stereo unspecified)	x	-0.82	4	i	x	x
COC(=O)c1cnn(-c2ccccc2)c1C(OC)OC	0.32	x	x	i	x	0.075
COc1cccc(N2CCN(C(=O)CCCCCNc3nc(=S)[nH]c4ccccc34)CC2)c1	-1.8	-1.4	9	i	x	x
CCOC(=O)C1CCN(C(=O)c2ccc(CNS(=O)(=O)c3ccc(OC)cc3)cc2)CC1	0.0023	-1.3	-4	i	x	x
OCc1cccnc1	x	x	x	i	x	x
COc1ccc(NC(=O)COC(=O)c2ccc(S(=O)(=O)N(C)c3ccccc3OC)cc2)c(OC)c1	x	-0.11	-19	i	x	x
CCOC(=O)c1c(-c2ccccc2)csc1NC(=O)c1nn(CC)cc1Br	0.054	x	25	i	4	x
COc1ccc(S(=O)(=O)NCC(c2cccnc2)N2CCN(c3ccc(F)cc3)CC2)cc1C (stereo unspecified)	-0.96	-3.8*	6	i	22	0.074
COc1ccc(C2(O)CCN(CCCCOc3ccccc3)CC2)cc1	-0.54	-4.6*	4	i	0	0.061*
CCCN1CCN(C(=O)Cn2cnc3ccc(S(=O)(=O)N4CCC(C)CC4)cc3c2=O)CC1	0.52	0.12	9	i	x	x
COCCn1c(Cc2ccccc2)nnc1SCC(=O)N1CCCCC1C (stereo unspecified)	-0.73	-0.33	5	i	4	x
O=C(c1cnsn1)N1CCN(c2ccccn2)CC1	x	1.6*	3	i	6	0.073
CC(=O)OCC(OC(C)=O)C(OC(C)=O)C(OC(C)=O)C(=O)Nc1ccc(C)cc1 (stereo unspecified)	-0.093	x	-6	i	-1	0.087
Nc1nonc1C(=O)NCCNS(=O)(=O)c1ccc(F)cc1	0.29	0.058	1	i	9	x
Cc1cc(-c2ccn[nH]2)c(C)s1	-1.2	0.1	-2	i	x	x
Cc1cc(C)nc(N2CCCC(C(=O)Nc3nnc(C)s3)C2)n1 (stereo unspecified)	x	x	0	i	24	x
SMILES	Cl transport mod	ROMK mod	Arbovirus inh	HSV replic up	Measles CPE	ROMK retest
CCn1cc(C(=O)N2CCc3ccccc32)c(=O)c2cc(S(=O)(=O)N(C)C3CCCCC3)ccc21	-1.8	-2.8*	-5	i	22	0.077
O=C(COC(=O)c1cc(-c2ccc(F)cc2)nc2ccccc12)NCC1CCCO1 (stereo unspecified)	-0.69	-4.4*	9	i	x	0.066*
Cc1cc2c(ccc3c2no[n+]3[O-])nn1	0.35	2.7*	-8	i	2	0.072
CC1CCN(S(=O)(=O)c2cccc(C(=O)N(Cc3ccccc3)c3ccccn3)c2)CC1	-1	-4*	-2	i	x	0.062*
C=CCN(c1ccccc1C(=O)O)S(=O)(=O)c1ccc(C)cc1	0.25	1.2	16	i	x	x
CCc1ccc2nc(N3C(=O)C(O)=C(C(=O)c4ccco4)C3c3cccs3)sc2c1 (stereo unspecified)	x	x	13	i	6	x
COc1ccc(NC(=O)c2ccc(COc3ccccc3OC)o2)cc1OC	-1.7	x	-12	i	5	x
O=c1[nH]nc(-c2ccc(F)cc2)cc1Cc1ccccn1	0.58	0.19	x	i	x	x
O=C(c1ccc2c(c1)N(Cc1ccccc1)C(=O)c1ccccc1S2)N1CCCC1	-2	x	8	i	41	0.061*
O=C(c1cccc(F)c1)N1CCN(C(=O)c2cc(-c3ccc(Cl)cc3Cl)on2)CC1	-1.1	-4.2*	-10	i	3	u
O=S(=O)(c1ccccc1)c1nc(-c2ccco2)oc1N1CCCCCC1	-0.66	-2.8*	3	i	9	0.072
Cc1c(/C=N/NC(=O)C(NC(=O)c2ccc3c(c2)OCO3)C(C)C)c2ccccc2n1C (stereo unspecified)	-0.83	1.6*	7	i	7	0.074
CC(C)c1nn2c(N)c(/C=C3\C=Nc4ccccc43)c(=O)nc2s1	-1.3	x	x	i	x	x
CC1(C)CC(/C=C/c2ccccc2)=Nc2ccccc2N1	-0.19	x	x	i	x	0.036*
O=C(N1CCN(c2ccccn2)CC1)N1c2ccccc2Sc2ccccc21	0.037	3.3*	-26	x	11	0.09
CCC(NC(=O)N(Cc1ccccc1)Cc1ccc2c(c1)OCO2)(C(F)(F)F)C(F)(F)F	0.15	x	-7	i	5	0.077
CCn1c(C)c(P(c2ccccc2)c2ccccc2)[n+]2ccccc12	0.35	-0.21	28	i	x	x
CCC(=O)NCCCOc1ccccc1	0.011	x	1	i	25	x
O=C1c2ccccc2-c2onc3ccc(N4CCCC4)c1c23	-1.7	-5.6*	-39	u	x	0.06*
Cc1cccc(-c2nc(CN3CCCC(C(=O)NC4CCCCCC4)C3)c(C)o2)c1 (stereo unspecified)	x	-3.5*	-18	i	17	0.062*
COc1ccc(N2CCN(CC(O)COc3ccc4c(c3)CCC4)CC2)cc1 (stereo unspecified)	x	-4.5*	3	i	2	0.061*
O=C(c1ccc(COc2ccccc2Br)cc1)N1CCCCC1	-1.4	-2.2	-33	i	6	x
Cc1cc(C)n(-c2ccc(C(=O)Nc3cccc(S(=O)(=O)N4CCCC4)c3)cc2)n1	-0.28	-0.18	-1	i	x	x
CCOc1ccccc1N1CCN(C(=O)CCCc2nc3ccccc3s2)CC1	-2.9	-0.052	26	i	9	x
O=C1/C(=C/C=C/c2ccco2)SC(=S)N1c1ccc(O)cc1	-1.5	x	x	u	x	x
O=C(CCl)Nc1cccc(Oc2ccccc2)c1	-0.68	-4.8*	-39	i	x	u
